These results are taken from PubChem BioAssay (NCATS).

In experiment [1] the target is ATP-dependent 6-phosphofructokinase (Trypanosoma brucei brucei) (UniProt O15648). Nature of the experiment: qHTS Assay to Find Inhibitors of T. brucei phosphofructokinase: hit validation (AID 492961).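 Further: luminescence reports ADP formed as PFK phosphorylates fructose-6-phosphate with ATP; series mostly up to about 51 µM; on the % scale 0 is the no-effect control and ±100 the full control effect.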 In a few lines:
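Compounds titrated; %activity normalized to 0x and 1x enzyme controls, curve-fitted. Readout: ADP-Glo luminescence after 45 min room-temperature reaction of 1.25 nM PFK, 0.1 mM ATP, 0.5 mM F6P, pH 8.0.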

For experiment [2], the target named is Thyrotropin-releasing hormone receptor (Homo sapiens) (UniProt P34981). The experiment in a line: qHTS for Small Molecule Agonists and Allosteric Enhancers of Human TRH Receptor: Validation Screen for Agonists (AID 493127;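 active means calcium activation more than 3 SD above the typical response in the agonist read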;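 further: intracellular calcium rise by fluo-8 fluorescence before TRH EC20 addition; 0% is about no effect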). The conditions noted are these: TRH receptor agonist cell assay; at 2 µM; stronger effect = higher value. The essentials: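 TRHR-expressing cells were plated overnight in serum-containing medium, then loaded with fluo-8 calcium dye at room temperature for 30 min–1.5 h. After a 10 s baseline, compound was pin-transferred and calcium fluorescence (ex 480/em 530) read kinetically for agonist response.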

A short description of experiment [3]: Nrf2 qHTS screen for inhibitors: Validation (AID 493153; active means well fitted inhibition curve with a large enough effect in the main read-out, with a control signal flat, not every such curve was filed as active; further: potency means the concentration at half of the fitted maximal effect). The conditions noted are these: Potency: luciferase luminescence; viability change: measured here: cytotoxicity max response. In a few lines: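 A549 cells carrying an ARE-driven firefly luciferase reporter, in 5% FBS OPTI-MEM, were treated with compounds in concentration-response for 18-24 h at 37°C. Viability was read by CellTiter-Fluor fluorescence, then Nrf2 activity by luciferase luminescence.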

Experiment [4] in a line: qHTS for Inhibitors of Cell Surface uPA Generation: Validation Assay (AID 493164).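 Further: RAW 264.7 macrophage cells exposed to compound for 18 h; 0% is about no effect.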 In a few lines:
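RAW 264.7, 4000 cells/well, o/n plating; cpd 7-pt 1:5 dilution 2.45 nM–38.3 uM final; 18 h, 37 C/5% CO2; ATP-Lite, 5 s luminescence exposure.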

Experiment [5] addresses Galactokinase (Homo sapiens) (UniProt P51570). The experiment in a line: qHTS Validation Assay for Inhibitors of Human Galactokinase (GALK) (AID 493189). Further: 0% is about no effect. The essentials:
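GALK (5 nM) with 35 uM ATP and 100 uM galactose in HEPES pH 8.0 with MgCl2, NaCl, DTT and BSA. Reaction ran 1 h at room temperature. Residual ATP read by Kinase-Glo Plus luminescence.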

Experiment [6] is described as follows: Validation screen for small molecules that induce DNA re-replication in SW480 colon adenocarcinoma cells (AID 504364). Further: 0% is about no effect. The essentials:
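SW480 cells seeded at 250 per well were exposed to compound or DMSO for 48 hr at 37 C, 5% CO2, then stained with Hoechst for 40 min. DNA content per nucleus was imaged (405 nm ex, 500-530 nm em).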

The target of experiment [7] is Peptidyl-prolyl cis-trans isomerase NIMA-interacting 1 (Homo sapiens) (UniProt Q13526). Nature of the experiment: qHTS Validation Assay to Find Inhibitors of Pin1 (AID 504536; active means well fitted inhibition curve with a large enough effect in the polarisation, with a control signal flat, not every such curve was filed as active; the % refers to the polarisation;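 further: 0% = full Pin1 enzyme wells and -100% = no-enzyme wells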). The essentials:
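Fluorescence polarization competition: compounds (titration) displace HiFluor-488-labeled Pin1-1b peptide from Pin1 (0.3 uM final) in pH 7.5 HEPES buffer with DTT, 10 min at room temperature; %Activity normalized to no-enzyme wells, curves fitted.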

For experiment [8], the target named is Phosphoglycerate kinase, glycosomal (Trypanosoma brucei brucei) (UniProt P07378). The experiment in a line: qHTS Validation Assay to Find Inhibitors of Phosphoglycerate Kinase (AID 504547).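 Further: control wells lack PGK and mark full inhibition.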 In a few lines: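 PGK activity was coupled to GAPDH (100nM final), which generates the unstable substrate 1,3-bisphosphoglycerate in-well. Reactions ran 60 minutes at room temperature in 100mM TEA pH 7.6, 5mM MgCl2, 0.01% Tween-20, then Kinase-Glo Plus luminescence was read.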

Experiment [9] can be described thus: Validation screen for small molecules that induce genotoxicity in human embryonic kidney (HEK293T) cells expressing luciferase-tagged ELG1 (AID 493106). Further: 0% is about no effect. The essentials:
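HEK293T cells expressing luciferase-tagged ELG1 were exposed to compound or DMSO vehicle for 16 hr at 37 °C, 5% CO2. Genotoxic stress raises ELG1 levels, so increased luciferase signal after ONE-Glo addition and 30 min at room temperature marks hits.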

Experiment [10] addresses ATPase family AAA domain-containing protein 5 (Homo sapiens) (UniProt Q96QE3). The experiment in a line: Validation screen for small molecules that inhibit ELG1-dependent DNA repair in human embryonic kidney (HEK293T) cells expressing luciferase-tagged ELG1 (AID 493107). Further: nearly all actives have a fitted effect of over 70% in size. Further: potency means the concentration at half of the fitted maximal effect. In a few lines:
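HEK293T cells expressing luciferase-tagged ELG1 were co-treated with 5-fluorouridine and compound or DMSO for 16 hr at 37 °C, 5% CO2. Luciferase activity was then read with ONE-Glo after 30 min at room temperature; suppressed signal indicates blocked ELG1 function.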

Several values for one entry are separate records, joined by “and”; a condition that tells them apart may be missing. Identical values can stand only once. Results filed as inconclusive are left out. Activity calls are given as the source filed them. Unless noted, the call rests on the fitted dose curve; in most records, active means well fitted curve in the direction sought with a large enough effect; inconclusive means small, poorly fitted or top-dose-only effect, or another doubt; inactive means no such curve, though single readings can be large; an effect the other way counts as inactive or inconclusive.

Chain of Phosphoglycerate kinase, glycosomal (Trypanosoma brucei brucei) (P07378 whole entry, looked up): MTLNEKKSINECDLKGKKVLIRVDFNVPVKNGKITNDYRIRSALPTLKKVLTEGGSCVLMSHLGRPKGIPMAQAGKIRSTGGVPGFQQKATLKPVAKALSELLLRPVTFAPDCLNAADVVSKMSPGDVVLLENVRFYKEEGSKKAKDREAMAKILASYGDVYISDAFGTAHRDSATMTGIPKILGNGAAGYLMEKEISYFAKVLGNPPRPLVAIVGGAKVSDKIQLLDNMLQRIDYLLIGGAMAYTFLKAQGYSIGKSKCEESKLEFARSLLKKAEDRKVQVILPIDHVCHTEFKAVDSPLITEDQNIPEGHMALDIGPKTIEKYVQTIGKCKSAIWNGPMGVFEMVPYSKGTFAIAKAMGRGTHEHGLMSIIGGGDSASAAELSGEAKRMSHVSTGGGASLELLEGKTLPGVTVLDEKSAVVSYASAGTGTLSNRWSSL
Chain of Galactokinase (Homo sapiens) (P51570 whole entry, looked up): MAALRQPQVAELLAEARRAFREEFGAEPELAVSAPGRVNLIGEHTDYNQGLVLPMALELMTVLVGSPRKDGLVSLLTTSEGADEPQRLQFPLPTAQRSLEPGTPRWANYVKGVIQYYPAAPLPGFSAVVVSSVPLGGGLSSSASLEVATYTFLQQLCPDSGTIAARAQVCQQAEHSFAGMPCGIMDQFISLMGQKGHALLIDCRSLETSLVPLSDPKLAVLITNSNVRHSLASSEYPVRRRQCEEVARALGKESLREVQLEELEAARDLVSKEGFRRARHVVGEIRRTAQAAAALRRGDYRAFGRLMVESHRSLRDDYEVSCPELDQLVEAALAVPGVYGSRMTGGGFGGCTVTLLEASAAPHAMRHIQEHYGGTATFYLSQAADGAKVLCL
Chain of ATPase family AAA domain-containing protein 5 (Homo sapiens) (Q96QE3 whole entry, looked up, the tested form may be a part): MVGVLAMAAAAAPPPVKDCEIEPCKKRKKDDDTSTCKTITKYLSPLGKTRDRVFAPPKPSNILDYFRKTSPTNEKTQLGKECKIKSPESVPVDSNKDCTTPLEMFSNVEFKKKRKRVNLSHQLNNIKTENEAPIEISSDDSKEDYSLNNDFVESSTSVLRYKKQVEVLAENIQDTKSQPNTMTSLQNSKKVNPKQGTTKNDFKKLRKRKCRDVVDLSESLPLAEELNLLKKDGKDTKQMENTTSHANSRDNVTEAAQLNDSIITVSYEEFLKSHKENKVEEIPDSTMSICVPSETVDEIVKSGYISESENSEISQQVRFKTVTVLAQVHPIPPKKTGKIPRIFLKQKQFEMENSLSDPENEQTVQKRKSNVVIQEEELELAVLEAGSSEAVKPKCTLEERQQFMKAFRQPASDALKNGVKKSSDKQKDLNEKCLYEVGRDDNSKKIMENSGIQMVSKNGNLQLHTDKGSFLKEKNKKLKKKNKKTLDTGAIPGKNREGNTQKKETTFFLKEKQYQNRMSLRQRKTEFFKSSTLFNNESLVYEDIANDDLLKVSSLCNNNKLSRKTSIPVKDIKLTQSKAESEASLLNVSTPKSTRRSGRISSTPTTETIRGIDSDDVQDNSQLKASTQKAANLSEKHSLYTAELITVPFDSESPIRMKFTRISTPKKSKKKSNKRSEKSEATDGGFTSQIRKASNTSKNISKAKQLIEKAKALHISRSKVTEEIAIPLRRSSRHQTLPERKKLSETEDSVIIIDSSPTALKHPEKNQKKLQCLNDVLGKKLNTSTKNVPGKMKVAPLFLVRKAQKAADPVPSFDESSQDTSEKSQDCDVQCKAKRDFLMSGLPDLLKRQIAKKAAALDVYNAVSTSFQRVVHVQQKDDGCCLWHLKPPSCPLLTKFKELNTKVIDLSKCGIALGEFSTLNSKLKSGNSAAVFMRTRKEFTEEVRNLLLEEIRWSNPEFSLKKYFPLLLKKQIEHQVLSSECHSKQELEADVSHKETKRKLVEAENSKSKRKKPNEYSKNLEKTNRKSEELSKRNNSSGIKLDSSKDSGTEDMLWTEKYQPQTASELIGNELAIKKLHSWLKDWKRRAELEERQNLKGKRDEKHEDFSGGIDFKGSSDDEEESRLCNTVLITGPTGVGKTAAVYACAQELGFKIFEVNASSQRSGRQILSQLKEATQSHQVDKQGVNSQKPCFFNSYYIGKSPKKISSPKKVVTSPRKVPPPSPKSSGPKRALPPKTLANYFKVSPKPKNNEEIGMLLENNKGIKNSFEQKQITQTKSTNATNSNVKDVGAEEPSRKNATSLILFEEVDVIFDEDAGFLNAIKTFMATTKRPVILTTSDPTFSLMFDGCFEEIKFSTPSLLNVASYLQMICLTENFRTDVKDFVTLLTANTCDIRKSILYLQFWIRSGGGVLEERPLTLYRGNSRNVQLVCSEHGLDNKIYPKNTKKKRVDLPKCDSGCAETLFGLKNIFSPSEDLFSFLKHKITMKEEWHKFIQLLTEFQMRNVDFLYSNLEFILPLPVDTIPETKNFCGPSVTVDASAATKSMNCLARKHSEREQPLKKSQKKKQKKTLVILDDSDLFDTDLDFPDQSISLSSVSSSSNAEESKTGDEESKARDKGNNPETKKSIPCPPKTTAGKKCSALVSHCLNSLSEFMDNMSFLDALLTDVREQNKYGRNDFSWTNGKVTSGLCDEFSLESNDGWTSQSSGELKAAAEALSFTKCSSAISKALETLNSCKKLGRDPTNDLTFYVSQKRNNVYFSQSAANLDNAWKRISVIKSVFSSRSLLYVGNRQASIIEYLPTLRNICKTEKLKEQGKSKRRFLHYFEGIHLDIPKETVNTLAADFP
Chain of Peptidyl-prolyl cis-trans isomerase NIMA-interacting 1 (Homo sapiens) (Q13526 whole entry, looked up): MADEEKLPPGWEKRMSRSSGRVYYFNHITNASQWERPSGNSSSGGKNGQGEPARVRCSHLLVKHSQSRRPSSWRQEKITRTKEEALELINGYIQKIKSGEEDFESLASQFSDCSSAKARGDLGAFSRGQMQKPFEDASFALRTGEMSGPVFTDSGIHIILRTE
Chain of Thyrotropin-releasing hormone receptor (Homo sapiens) (P34981 whole entry, looked up): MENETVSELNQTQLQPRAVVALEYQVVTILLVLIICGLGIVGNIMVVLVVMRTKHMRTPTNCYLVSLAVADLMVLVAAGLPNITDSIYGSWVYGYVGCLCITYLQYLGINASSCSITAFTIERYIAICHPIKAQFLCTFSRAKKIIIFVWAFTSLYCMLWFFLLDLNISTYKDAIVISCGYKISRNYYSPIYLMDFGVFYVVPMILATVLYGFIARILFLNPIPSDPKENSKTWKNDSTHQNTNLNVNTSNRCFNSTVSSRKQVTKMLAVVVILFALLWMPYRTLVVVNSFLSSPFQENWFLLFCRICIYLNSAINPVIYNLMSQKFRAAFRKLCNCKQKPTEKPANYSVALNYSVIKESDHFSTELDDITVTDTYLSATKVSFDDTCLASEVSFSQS
Chain of ATP-dependent 6-phosphofructokinase (Trypanosoma brucei brucei) (O15648 whole entry, looked up): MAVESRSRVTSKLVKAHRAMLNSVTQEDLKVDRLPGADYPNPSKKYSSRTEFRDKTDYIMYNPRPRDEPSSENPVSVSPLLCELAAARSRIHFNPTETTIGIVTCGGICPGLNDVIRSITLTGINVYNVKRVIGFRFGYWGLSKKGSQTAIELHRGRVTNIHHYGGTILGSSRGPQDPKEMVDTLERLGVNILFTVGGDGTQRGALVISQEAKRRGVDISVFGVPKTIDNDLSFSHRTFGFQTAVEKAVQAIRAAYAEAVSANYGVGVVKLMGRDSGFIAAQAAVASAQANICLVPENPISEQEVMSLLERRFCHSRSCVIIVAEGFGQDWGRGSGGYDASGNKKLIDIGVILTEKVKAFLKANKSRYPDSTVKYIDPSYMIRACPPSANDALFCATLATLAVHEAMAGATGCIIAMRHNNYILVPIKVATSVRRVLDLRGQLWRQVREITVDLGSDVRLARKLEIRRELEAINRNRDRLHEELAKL

On to `NNCCc1ccccc1`, for which the outcome in experiment [1], in experiment [4], in [5], in [6], in [7] and in [8] was inactive. The activation in [2] is 1.5% (inactive). Also, the Potency entry in experiment [3] is “inactive”. In addition, in [3], the viability change turned out to be 2.04%.

With `CCC(C)N(C)C(=O)c1cc2ccccc2c(-c2ccccc2Cl)n1` (stereo unspecified), the Potency result in experiment [9], in experiment [10] and in experiment [3] was “inactive” in each case. Besides, the activation in experiment [2] was -6.5% (inactive). Further, the viability change in experiment [3] is -9.44%. Moreover, the call in experiment [4], in [5], in experiment [6], in experiment [7] and in experiment [8] was inactive.

On to `NCCCC(N)(C(=O)O)C(F)F` (stereo unspecified), for which the call in experiment [1], in [4], in experiment [5], in experiment [6], in experiment [7] and in experiment [8] was inactive. Further, the Potency entry in experiment [9] and in experiment [10] was “inactive” each time. In addition, the activation in experiment [2] is 0.938% (inactive).

As for `NCCc1ccc(O)c(O)c1`, the Potency entry in [9], in experiment [10] and in experiment [3] was “inactive” in each case. The activation in experiment [2] is 1% (inactive). For the same compound, the viability change in experiment [3] was 1.72%. The compound was classed as inactive in experiment [4], in experiment [5], in [6], in experiment [7] and in experiment [8].

On to `Nc1nc2ccc(OC(F)(F)F)cc2s1`, for which the Potency result in [3] is “inactive”. Besides, the viability change in experiment [3] was -4.99%. The compound was classed as inactive in experiment [4], in experiment [5], in experiment [6], in experiment [7] and in [8].

In the case of `NS(=O)(=O)c1cc2c(cc1Cl)NC=NS2(=O)=O`, the Potency entry in experiment [9], in experiment [10] and in experiment [3] was “inactive” throughout. In addition, the activation in [2] is 1.12% (inactive). The viability change in experiment [3] is -3.76%. Also, the outcome in experiment [4], in [5], in experiment [6], in [7] and in experiment [8] was inactive.

For the compound `O=C(Nc1nc2ccccc2n1CCN1CCOCC1)c1cccc([N+](=O)[O-])c1`, in experiment [9], the Potency result was “inactive”. The Potency in experiment [10] is 8.2 µM (active). In addition, the compound was classed as inactive in [4], in [7] and in experiment [8].

Turning to `c1ccc([C@H]2CN3CCSC3=N2)cc1`, the Potency result in [9], in experiment [10] and in experiment [3] was “inactive” each time. Also, in [2], the activation is 0.875% (inactive). Further, the viability change in experiment [3] was -0.324%. The result in [4], in experiment [5], in experiment [6], in experiment [7] and in experiment [8] was inactive.

Take `O=c1[nH]cnc2[nH]ncc12`: the Potency result in [9], in [10] and in experiment [3] was “inactive” in each case. Further, the viability change in experiment [3] came out at 5.19%. In addition, the compound was called inactive in experiment [4], in experiment [5], in experiment [6], in [7] and in experiment [8].

As for `NC(N)=NC(=O)c1nc(Cl)c(N)nc1N`, the Potency entry in experiment [9], in experiment [10] and in experiment [3] was “inactive” each time. Further, the activation in experiment [2] is 0.812% (inactive). Besides, in [3], the viability change was -5.66%. Also, the result in [4], in experiment [5], in experiment [6], in experiment [7] and in experiment [8] was inactive.

For the compound `C[C@]12CCC(=O)C=C1CC[C@@H]1[C@@H]2[C@@H](O)C[C@@]2(C)[C@H]1CC[C@]2(O)C(=O)CO`, the Potency in [3] was 0.0731 µM (active). In experiment [3], the viability change was -7.36%. In addition, the compound was called inactive in [4], in experiment [7] and in experiment [8].

With `CCOC(=O)N1CCC(=C2c3ccc(Cl)cc3CCc3cccnc32)CC1`, in [9], the Potency entry was “inactive”. Also, the activation in experiment [2] is -10.4% (inactive). The call in experiment [4], in experiment [5], in experiment [7] and in [8] was inactive.

Regarding `O=C1CCC(N2C(=O)c3ccccc3C2=O)C(=O)N1` (stereo unspecified), the Potency result in [9], in [10] and in [3] was “inactive” each time. Besides, the activation in experiment [2] is 0.188% (inactive). In addition, the viability change in experiment [3] was -1.75%. In addition, the call in experiment [4], in [5], in experiment [6], in experiment [7] and in experiment [8] was inactive.

Regarding `Oc1ccc(C2CNCCc3c2cc(O)c(O)c3Cl)cc1` (stereo unspecified), the Potency entry in experiment [9], in experiment [10] and in experiment [3] was “inactive” each time. For the same compound, the viability change in experiment [3] amounted to 0.62%. The result in [4], in [5], in experiment [6], in experiment [7] and in experiment [8] was inactive.

Take `O=NN(CCCl)C(=O)NCCCl`: the Potency result in [9], in experiment [10] and in [3] was “inactive” each time. In experiment [2], the activation is 0.438% (inactive). Besides, in experiment [3], the viability change was -0.612%. For the same compound, the compound was called inactive in [4], in experiment [5], in experiment [6], in experiment [7] and in experiment [8].

For `Cc1cnc(NC(=O)C2=C(O)c3ccccc3S(=O)(=O)N2C)s1`, the Potency entry in [9], in experiment [10] and in [3] was “inactive” throughout. Also, the activation in [2] is 0.812% (inactive). In addition, the viability change in [3] was -10.1%. Besides, the outcome in experiment [4], in experiment [5], in experiment [6], in experiment [7] and in experiment [8] was inactive.

Take `Cc1ccc(N(CC2=NCCN2)c2cccc(O)c2)cc1`: the Potency result in [9] and in [3] was “inactive” throughout. Moreover, the viability change in [3] amounted to 4.38%. Besides, the compound was classed as inactive in [4], in experiment [5], in experiment [6], in experiment [7] and in experiment [8].

`CC(C)(Sc1ccc(CCN(CCCCC2CCCCC2)C(=O)NC2CCCCC2)cc1)C(=O)O`: the Potency result in experiment [9] and in experiment [10] was “inactive” each time. In addition, the activation in experiment [2] is 1.5% (inactive). Besides, the compound was classed as inactive in experiment [4], in experiment [5], in experiment [6] and in experiment [8].

`Nc1ncnc2nc(-c3ccc(N4CCOCC4)nc3)cc(-c3cccc(Br)c3)c12`: in experiment [9], the Potency result was “inactive”. For the same compound, the Potency in experiment [10] was 4.11 µM (active). For the same compound, the call in experiment [4], in [7] and in [8] was inactive.

`N=c1nc(N2CCCCC2)cc(N)n1O`: the Potency result in [9], in experiment [10] and in experiment [3] was “inactive” in each case. Also, in [2], the activation was 0% (inactive). Moreover, in [3], the viability change was -11.3%. In addition, the compound was called inactive in experiment [4], in experiment [5], in experiment [6], in [7] and in experiment [8].

`CC(C)(C)NCC(O)c1ccc(O)c(CO)c1` (stereo unspecified): the Potency entry in experiment [9], in [10] and in [3] was “inactive” in each case. Moreover, the activation in experiment [2] was 0.188% (inactive) and 0.75% (inactive). Further, the viability change in [3] is -3.99% and 2.04%. Further, the outcome in experiment [4], in experiment [5], in [6], in experiment [7] and in experiment [8] was inactive.

On to `NC(=O)c1cnccn1`, for which the Potency result in experiment [9] and in [3] was “inactive” each time. In addition, in [2], the activation was 0.688% (inactive). Further, the viability change in [3] was -0.821%. In addition, the outcome in experiment [4], in experiment [5], in experiment [6], in experiment [7] and in [8] was inactive.

For the compound `NC[C@H](O)c1ccc(O)c(O)c1`, the Potency result in [9], in experiment [10] and in experiment [3] was “inactive” throughout. Besides, the viability change in experiment [3] was 3.52%. In addition, the call in [4], in [5], in experiment [6] and in experiment [7] was inactive.
